The source made the active and inactive calls. The calls were made as follows: active = hit-call score of the fitted dose curve at least 0.9, where 1 is the maximum; inactive = score below 0.9.
Assay: CCTE_Harrill_HTTr_Viability_MCF7: CCTE's 6-hour Cell Viability Assessment for the High-Throughput Transcriptomics (HTTr) Platform, in MCF-7 cells cultured in DMEM + 10% fetal bovine serum, Harrill Lab (AID 2284010)
In short: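 Propidium iodide exclusion, imaged by high-content analysis, gauged viability after a six-hour exposure across eight concentrations. Cells were MCF-7 grown in DMEM with 10% fetal bovine serum; fits run in both directions against DMSO.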

Question: Which outcome does the source give for `c1ccc(C[n+]2cccc3ccccc32)cc1` here?
Answer: inactive

Question: For `CCCCCCCCCC(=O)O`, which outcome is on record?
Answer: inactive

Question: With `C[C@]12CC[C@@H]3c4ccc(O)cc4CC[C@H]3[C@@H]1CCC2=O` as the compound, how does the outcome read?
Answer: inactive

Question: Which outcome does the source give for `O=C(Nc1ccc(Cl)cc1)Nc1ccc(Cl)c(Cl)c1` here?
Answer: inactive

Question: Which outcome does the source give for `CC[C@H](NC(=O)c1cc(F)ccc1NS(=O)(=O)c1cccc2cccnc12)c1ccccc1` here?
Answer: inactive

Question: With `CC1(C)NC(=O)N(c2ccc([N+](=O)[O-])c(C(F)(F)F)c2)C1=O` as the compound, how does the outcome read?
Answer: inactive

Question: For `O=C(OCCCCCCOC(=O)c1ccccc1)c1ccccc1`, which outcome is on record?
Answer: inactive

Question: Which outcome does the source give for `COCC(C)OCC(C)OCC(C)O` (centres undefined) here?
Answer: inactive

Question: For `OCCO`, which outcome is on record?
Answer: inactive

Question: For `Cc1cc(F)ccc1-c1cc(N2CC[C@@H](O)[C@H]2CO)ncc1N(C)C(=O)C(C)(C)c1cc(C(F)(F)F)cc(C(F)(F)F)c1`, which outcome is on record?
Answer: inactive

Question: With `COc1ccc2cc(S(=O)(=O)N[C@H](CC(=O)N[C@H](Cc3ccc(CN4[C@H](C)CCC[C@@H]4C)cc3)C(=O)N(C)C(C)C)c3ccc4c(c3)OCO4)ccc2c1` as the compound, how does the outcome read?
Answer: inactive

Question: With `Cc1cccc2ccccc12` as the compound, how does the outcome read?
Answer: inactive

Question: Which outcome does the source give for `CCCCCCCCN(C)CCCCCCCC` here?
Answer: inactive

Question: For `Cc1ncc(CO)c(CO)c1O`, which outcome is on record?
Answer: inactive

Question: For `CCCCCCCCCCCO`, which outcome is on record?
Answer: inactive

Question: Which outcome does the source give for `O=C1CCC(C2CCCCC2)CC1` here?
Answer: inactive

Question: Which outcome does the source give for `CCO[Si](CCCNC(N)=O)(OCC)OCC` here?
Answer: inactive

Question: With `CC(C)(C)c1csc(-c2cc3cc(OCc4ccccc4CC(=O)O)ccc3o2)n1` as the compound, how does the outcome read?
Answer: inactive

Question: Which outcome does the source give for `CCN(Cc1cccnc1)C(=O)c1cccc(Cl)c1[C@]1(C)C(=O)N(Cc2ccc(OC)cc2OC)c2ccc(Cl)cc21` here?
Answer: inactive

Question: Which outcome does the source give for `CCCCOC(=O)CC(CC(=O)OCCCC)(OC(C)=O)C(=O)OCCCC` here?
Answer: inactive

Question: For `c1ccc2ccccc2c1`, which outcome is on record?
Answer: inactive

Question: With `CC(C)(O)c1ccc(CNC(=O)c2cccnc2Oc2ccc3nonc3c2)cc1` as the compound, how does the outcome read?
Answer: inactive

Question: Which outcome does the source give for `CCCCCCCCCCCC[N+](C)(C)C` here?
Answer: inactive

Question: For `O=C(O)Cn1c(=O)n(Cc2ccc(Br)cc2F)c(=O)c2ccc(Cl)cc21`, which outcome is on record?
Answer: inactive

Question: With `Cc1oc2c(NC(=O)c3c(Cl)cccc3Cl)cccc2c1C(C)(C)O` as the compound, how does the outcome read?
Answer: inactive

Question: Which outcome does the source give for `O=C1c2ccccc2C(=O)N1CCc1noc(-c2ccc(CN3CCCCCC3)s2)n1` here?
Answer: inactive

Question: Which outcome does the source give for `CCCCCc1ccc(N)cc1` here?
Answer: inactive

Question: With `O=c1ccc2ccccc2o1` as the compound, how does the outcome read?
Answer: inactive

Question: With `Cc1occc1C(=O)Nc1ccc(C(=O)N2CCC(F)(F)/C(=C\C(=O)N3CCC(N4CCCCC4)CC3)c3ccccc32)cc1` as the compound, how does the outcome read?
Answer: inactive

Question: For `O=C(O)c1ccccc1C(=O)OCc1ccccc1`, which outcome is on record?
Answer: inactive

Question: Which outcome does the source give for `CCCCCCCCOc1ccc(C(=O)c2ccccc2)c(O)c1` here?
Answer: inactive

Question: For `Oc1ccc2ccccc2c1`, which outcome is on record?
Answer: inactive

Question: With `O=c1c(-c2ccc(O)cc2)coc2cc(O)cc(O)c12` as the compound, how does the outcome read?
Answer: inactive

Question: With `CCCOC(=O)c1cc(O)c(O)c(O)c1` as the compound, how does the outcome read?
Answer: inactive

Question: For `Cc1ccc(C(C)C)cc1`, which outcome is on record?
Answer: inactive

Question: Which outcome does the source give for `Oc1ccccc1` here?
Answer: inactive

Question: For `Cc1ccc2oc(CN(Cc3ccccc3)C(=O)Nc3c(F)cc(F)cc3F)c(-c3ccc(Cl)cc3)c2c1`, which outcome is on record?
Answer: inactive

Assay: CCTE_Harrill_HTTr_Apoptosis_MCF7: CCTE's 6-hour Apoptosis Assessment for the High-Throughput Transcriptomics (HTTr) Platform, in MCF-7 cells cultured in DMEM + 10% fetal bovine serum, Harrill Lab (AID 2284011)
In short: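 Read-out: CellEvent Caspase 3/7 Green signal by high content imaging, gain-of-signal indicating apoptosis. MCF-7 cells, DMEM + 10% FBS, eight-point dilution series, 6 h exposure. Curves fitted bidirectionally relative to DMSO negative control.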

Question: With `c1ccc(C[n+]2cccc3ccccc32)cc1` as the compound, how does the outcome read?
Answer: inactive

Question: With `CCCCCCCCCC(=O)O` as the compound, how does the outcome read?
Answer: inactive

Question: For `C[C@]12CC[C@@H]3c4ccc(O)cc4CC[C@H]3[C@@H]1CCC2=O`, which outcome is on record?
Answer: inactive

Question: Which outcome does the source give for `O=C(Nc1ccc(Cl)cc1)Nc1ccc(Cl)c(Cl)c1` here?
Answer: inactive

Question: Which outcome does the source give for `CC[C@H](NC(=O)c1cc(F)ccc1NS(=O)(=O)c1cccc2cccnc12)c1ccccc1` here?
Answer: inactive

Question: Which outcome does the source give for `CC1(C)NC(=O)N(c2ccc([N+](=O)[O-])c(C(F)(F)F)c2)C1=O` here?
Answer: inactive

Question: Which outcome does the source give for `O=C(OCCCCCCOC(=O)c1ccccc1)c1ccccc1` here?
Answer: inactive

Question: With `COCC(C)OCC(C)OCC(C)O` (centres undefined) as the compound, how does the outcome read?
Answer: inactive

Question: With `OCCO` as the compound, how does the outcome read?
Answer: inactive

Question: Which outcome does the source give for `Cc1cc(F)ccc1-c1cc(N2CC[C@@H](O)[C@H]2CO)ncc1N(C)C(=O)C(C)(C)c1cc(C(F)(F)F)cc(C(F)(F)F)c1` here?
Answer: inactive

Question: Which outcome does the source give for `COc1ccc2cc(S(=O)(=O)N[C@H](CC(=O)N[C@H](Cc3ccc(CN4[C@H](C)CCC[C@@H]4C)cc3)C(=O)N(C)C(C)C)c3ccc4c(c3)OCO4)ccc2c1` here?
Answer: inactive

Question: With `Cc1cccc2ccccc12` as the compound, how does the outcome read?
Answer: inactive

Question: Which outcome does the source give for `CCCCCCCCN(C)CCCCCCCC` here?
Answer: inactive

Question: For `Cc1ncc(CO)c(CO)c1O`, which outcome is on record?
Answer: inactive

Question: With `CCCCCCCCCCCO` as the compound, how does the outcome read?
Answer: inactive

Question: With `O=C1CCC(C2CCCCC2)CC1` as the compound, how does the outcome read?
Answer: inactive

Question: With `CCO[Si](CCCNC(N)=O)(OCC)OCC` as the compound, how does the outcome read?
Answer: inactive

Question: Which outcome does the source give for `CC(C)(C)c1csc(-c2cc3cc(OCc4ccccc4CC(=O)O)ccc3o2)n1` here?
Answer: inactive

Question: With `CCN(Cc1cccnc1)C(=O)c1cccc(Cl)c1[C@]1(C)C(=O)N(Cc2ccc(OC)cc2OC)c2ccc(Cl)cc21` as the compound, how does the outcome read?
Answer: inactive

Question: With `CCCCOC(=O)CC(CC(=O)OCCCC)(OC(C)=O)C(=O)OCCCC` as the compound, how does the outcome read?
Answer: inactive

Question: Which outcome does the source give for `c1ccc2ccccc2c1` here?
Answer: inactive

Question: For `CC(C)(O)c1ccc(CNC(=O)c2cccnc2Oc2ccc3nonc3c2)cc1`, which outcome is on record?
Answer: inactive

Question: With `CCCCCCCCCCCC[N+](C)(C)C` as the compound, how does the outcome read?
Answer: inactive

Question: Which outcome does the source give for `O=C(O)Cn1c(=O)n(Cc2ccc(Br)cc2F)c(=O)c2ccc(Cl)cc21` here?
Answer: inactive

Question: For `Cc1oc2c(NC(=O)c3c(Cl)cccc3Cl)cccc2c1C(C)(C)O`, which outcome is on record?
Answer: inactive

Question: For `O=C1c2ccccc2C(=O)N1CCc1noc(-c2ccc(CN3CCCCCC3)s2)n1`, which outcome is on record?
Answer: inactive

Question: Which outcome does the source give for `CCCCCc1ccc(N)cc1` here?
Answer: inactive

Question: Which outcome does the source give for `O=c1ccc2ccccc2o1` here?
Answer: inactive

Question: For `Cc1occc1C(=O)Nc1ccc(C(=O)N2CCC(F)(F)/C(=C\C(=O)N3CCC(N4CCCCC4)CC3)c3ccccc32)cc1`, which outcome is on record?
Answer: inactive

Question: Which outcome does the source give for `O=C(O)c1ccccc1C(=O)OCc1ccccc1` here?
Answer: inactive

Question: With `CCCCCCCCOc1ccc(C(=O)c2ccccc2)c(O)c1` as the compound, how does the outcome read?
Answer: inactive

Question: Which outcome does the source give for `Oc1ccc2ccccc2c1` here?
Answer: inactive

Question: Which outcome does the source give for `O=c1c(-c2ccc(O)cc2)coc2cc(O)cc(O)c12` here?
Answer: inactive

Question: For `CCCOC(=O)c1cc(O)c(O)c(O)c1`, which outcome is on record?
Answer: inactive

Question: With `Cc1ccc(C(C)C)cc1` as the compound, how does the outcome read?
Answer: inactive

Question: With `Oc1ccccc1` as the compound, how does the outcome read?
Answer: inactive

Question: Which outcome does the source give for `Cc1ccc2oc(CN(Cc3ccccc3)C(=O)Nc3c(F)cc(F)cc3F)c(-c3ccc(Cl)cc3)c2c1` here?
Answer: inactive
